An excerpt weighted towards active compounds, which were near 4.7% of everything screened.
TRHR ag – agonists of human TRH receptor. TRHR cells, calcium flux fluo-8, FDSS agonist mode. P34981. 360,000 tested, 0.18% active. activation, % at 2 µM; also: 0% is about no effect
Target sequence (P34981 whole entry, looked up): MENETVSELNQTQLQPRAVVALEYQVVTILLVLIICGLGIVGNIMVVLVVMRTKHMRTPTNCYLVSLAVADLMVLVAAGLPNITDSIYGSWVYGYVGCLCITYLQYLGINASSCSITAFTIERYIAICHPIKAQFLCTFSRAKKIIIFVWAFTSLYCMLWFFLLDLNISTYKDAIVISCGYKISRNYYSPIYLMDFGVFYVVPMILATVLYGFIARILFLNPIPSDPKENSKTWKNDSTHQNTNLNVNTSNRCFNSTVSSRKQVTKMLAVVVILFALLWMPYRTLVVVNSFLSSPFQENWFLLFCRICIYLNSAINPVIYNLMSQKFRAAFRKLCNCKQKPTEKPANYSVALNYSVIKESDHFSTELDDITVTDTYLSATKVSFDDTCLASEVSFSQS
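Agonist-mode FDSS calcium read (Ex 480/Em 530, 1 s cycles) in 1536-well TRHR cells with fluo-8 dye, after 10-cycle baseline and 23 nL compound addition; TRH at EC20 (10 nM final) added afterwards for the enhancer phase.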
D1 PAM – human D1 dopamine receptor positive modulation; AID 504651; HEK293 TREx D1 cells, calcium flux, dopamine EC20 potentiation; potentiation, % at 10 µM; P21728; 360,000 tested, 0.036% active; in the data active = potentiation above about 30%; also: 0% is about no effect
D1 antagonist – blocks dopamine activation of the human D1 receptor | P21728 | activity change, negative = inhibition, % at 10 µM | HEK293 TREx D1 cells, calcium flux, dopamine EC80; stronger effect = lower value | 360,000 tested, 3.2% active; in the data active = activity change below about -30%; also: % is scaled to controls: 0 for no effect and ±100 for the full control effect
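Tetracycline-induced HEK293 T-REx cells with force-coupled D1 receptor were loaded with a no-wash calcium dye. Compound was added after a 10 s baseline and read kinetically for 180 s; EC80 dopamine was then added and calcium flux followed another 180 s.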
D1 ag – activates the human D1 dopamine receptor. P21728. 360,000 tested, 1% active. activation, % at 2 µM. HEK293 T-REx D1 cells, calcium flux, agonist mode; also: 0% is about no effect
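Agonism was scored from calcium flux recorded over 180 s (1 read/s) after pintool compound addition, following a 10-cycle baseline. Cells were inducible force-coupled HEK293 TREx D1, plated overnight at 30 C and loaded with no-wash calcium dye.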
TRHR PAM – allosteric enhancers of human TRH receptor. TRHR cells, fluo-8 calcium fluorescence, EC20 TRH enhancement. enhancement, % at 2 µM. 360,000 tested, 0.66% active; in the data active = enhancement above about 30%; also: 0% is about no effect
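Enhancer read-out: after compound pinning and an initial kinetic agonist-mode read, an EC20 of TRH (10 nM final) was injected and fluo-8 calcium signal (Ex 480/Em 530) followed at 1 s/cycle for 100 cycles in TRHR-expressing cells.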
* marks the source's active call; other numbers are inactive results; ! = not confirmed by another sample. Rule as the data show it, unless noted: active = activation above about 30%; inactive = the rest.

Cc1cnc(CNC(=O)c2ccc(OC3CCN(C(=O)C4CC4)CC3)cc2)cn1 was read as TRHR ag 0, D1 PAM 5, D1 antagonist 0, D1 ag 2 and TRHR PAM -6.
For CCOc1cc(C)c(C(C)C)cc1S(=O)(=O)N1CC(C)OC(C)C1 (configuration not stated) the results were TRHR ag 0, D1 PAM -1, D1 antagonist 3, D1 ag 2 and TRHR PAM -2.
CCOc1ccc(S(=O)(=O)Nc2ccc(C(=O)N3CCCC3)cc2)cc1 was read as TRHR ag 0, D1 PAM 4, D1 antagonist 5, D1 ag 8 and TRHR PAM -3.
`COc1ccc(OC)c(NC(=O)CSc2ncc3c(n2)-c2ccccc2N(C)S3(=O)=O)c1` gave TRHR ag 0, D1 PAM 3, D1 antagonist -2, D1 ag 1 and TRHR PAM -3.
CCOC(=O)c1cccc(NC(=O)CCc2nc(-c3ccccc3F)no2)c1 was read as TRHR ag 0, D1 PAM -2, D1 antagonist 1, D1 ag 10 and TRHR PAM -2.
Cc1noc(C)c1CN(C(=S)NC1CC2CCC1C2)c1ccccc1 (configuration not stated) was read as TRHR ag 1, D1 PAM -2, D1 antagonist -23, D1 ag 5 and TRHR PAM -4.
`Cc1ccccc1CS(=O)(=O)CCC(=O)NCCCN1CCOCC1` gave TRHR ag -1, D1 PAM 0, D1 antagonist -44*, D1 ag 0 and TRHR PAM -5.
Screening COc1ccc(CCNC(=O)c2c(O)nc3c(C)cccn3c2=O)cc1 returned TRHR ag 0, D1 PAM -3, D1 antagonist -1, D1 ag 2 and TRHR PAM -2.
`Cc1ccc(Cl)cc1NC(=O)C(NS(=O)(=O)c1cccc2nsnc12)c1ccccc1` (configuration not stated) gave TRHR ag -1, D1 PAM 4, D1 antagonist 13, D1 ag -1 and TRHR PAM -11.
For COC(=O)c1cc(-c2ccc(S(=O)(=O)N3CCCC(C)C3)cc2)c(C(F)(F)F)s1 (configuration not stated) the results were TRHR ag 1, D1 PAM -12, D1 antagonist -41*, D1 ag 2 and TRHR PAM -14.
For CCCn1nc2cc(C(=O)NCCc3cccs3)ccc2c1OCC the results were TRHR ag -1, D1 PAM -12, D1 antagonist -83*, D1 ag 1 and TRHR PAM -23.
Screening COc1ccc(C(=O)Nc2nnc(SCc3cc(=O)c4cccc(F)c4[nH]3)s2)cc1 returned TRHR ag -1, D1 PAM 2, D1 antagonist -4, D1 ag 0 and TRHR PAM 1.
Screening C/C(=N/Nc1ccnc2cc(Cl)ccc12)c1ccc(O)cc1 returned TRHR ag 0, D1 PAM -8, D1 antagonist -25, D1 ag 6 and TRHR PAM 0.
Screening Cc1c(CNC(=O)C2CCC(=O)N(CCc3ccccc3)C2)cnn1C (configuration not stated) returned TRHR ag 0, D1 PAM 2, D1 antagonist -33*, D1 ag 4 and TRHR PAM 3.
`O=C(Nc1cccc(C(F)(F)F)c1)n1cc(-c2ccccn2)c(N2CCOCC2)n1` gave TRHR ag -1, D1 PAM -7, D1 antagonist -47*, D1 ag 24 and TRHR PAM 5.
Screening CCOc1ccc(NC(=O)NCCN2CCN(c3ccccc3F)CC2)cc1 returned TRHR ag 0, D1 PAM -23, D1 antagonist -61*!, D1 ag 4 and TRHR PAM 10.
For CCN(c1ccccc1)S(=O)(=O)c1ccc(NCC2COc3ccccc3O2)nc1 (configuration not stated) the results were TRHR ag -1, D1 PAM 8, D1 antagonist -10, D1 ag 8 and TRHR PAM 0.
`COc1ccccc1C(=O)NCCC(=O)NCCc1ccccc1` gave TRHR ag 2, D1 PAM -16, D1 antagonist -77*, D1 ag 2 and TRHR PAM -21.
For Cc1ccc(/C=N/n2c(-c3cccc(Cl)c3)n[nH]c2=S)o1 the results were TRHR ag 0, D1 PAM -2, D1 antagonist -35*, D1 ag -1 and TRHR PAM -4.
